PubChem BioAssay AID588397 (National Center for Advancing Translational Sciences (NCATS), 2011)
Among all 1,300 compounds or so, about 1,000 (77%) were called active. Roughly 7% stayed inconclusive and do not appear here. Calls follow the shape of the dose curve; as a rule, active = well fitted inhibition curve with a large enough effect; inconclusive = small, poorly fitted or top-dose-only effect; inactive = no such curve, though single readings can be large or run the other way. The set was probably picked from earlier hits. Some of the results follow.

assay: qHTS of small molecules that selectively kill Giardia lamblia: Hit Validation.;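 also: viability measured as ATP content by luminescence so killing lowers signal; trophozoites exposed to compounds for 48 h anaerobically at 37 °C; nearly all actives have a fitted effect of over 65% in size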; settings: Giardia lamblia trophozoite viability, dose-response; series mostly up to 38.3 µM
Outline: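 HTS viability screen: compound-treated trophozoites (100 cells/well) are kept anaerobic at 37 deg C for 48 hrs, and surviving cells are detected through ATP-dependent luminescence.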
Potency is read from the fitted curve at half-maximal effect.

| Compound | Potency |
| --- | --- |
| CNN/C(N=Cc1ccc([N+](=O)[O-])s1)=N\S(=O)(=O)c1cc(C)c(Cl)cc1SCc1ccccc1 | 1.03 µM (active) |
| Cc1c[n+]([O-])ccc1[N+](=O)[O-] | 1.3 µM (active) |
| COc1cc(N=Nc2c(C)n(C)n(-c3ccccc3)c2=O)ccc1N | 2.31 µM (active) |
| O=C(CN(C1CCCCC1)S(=O)(=O)c1ccc(F)cc1)NCC1CCCO1 (stereo not given) | 1.63 µM (active) |
| CC1=C(C(=O)Nc2ccc(CC(=O)NCc3ccc(OC(C)C)cc3)cc2)SCCO1 | 4.1 µM (active) |
| CC(C)Oc1ccccc1C1Nc2ccccc2C(=O)N1c1ccc2c(c1)OCCO2 (stereo not given) | 5.16 µM (active) |
| CN(C)C(=O)c1cc([N+](=O)[O-])cc([N+](=O)[O-])c1N(C)C | 0.818 µM (active) |
| CCOP(=O)(OCC)c1cccc(P(=O)(c2ccccc2)c2ccccc2)c1O | inactive |
| O=C(Nc1ccccc1Cl)c1ccc([N+](=O)[O-])o1 | 1.3 µM (active) |
| Cc1ccc(CN=c2c([N+](=O)[O-])nn(-c3ccc4c(c3)OCCO4)n2O)cc1 | 3.65 µM (active) |
| CC1CCN(c2ccc(-c3ccc(NC(=O)C(F)(F)F)cc3)nn2)CC1 | 1.83 µM (active) |
| O=[N+]([O-])c1ccc2c3n([n+]([O-])c2c1)CCN=C3c1ccc(Cl)cc1 | 4.1 µM (active) |
| O=C(Nc1ccc(N2CCN(Cc3ccccc3F)CC2)cc1)c1ccc([N+](=O)[O-])o1 | 1.16 µM (active) |
| CCN(CC)C(=O)Cn1cc([N+](=O)[O-])cc1[N+](=O)[O-] | 0.46 µM (active) |
| CCCCc1cc(=O)oc2c(C)c(OCC(=O)NCc3ccccn3)ccc12 | inactive |
| O=[N+]([O-])c1ccc(/C=N/Nc2nc(N3CCCCC3)nc(N3CCCCC3)n2)o1 | 1.16 µM (active) |
| CCN1C[C@@H]2[C@@H]3C(=O)N(Cc4ccccc4)C(=O)[C@@H]3[C@](C)(C1=O)N2C(=O)c1ccccc1 | inactive |
| CC1CCc2c(sc(NC(=O)Cn3cnc([N+](=O)[O-])n3)c2C(N)=O)C1 (stereo not given) | 18.3 µM (active) |
| O=[N+]([O-])c1nn(-c2ccc3c(c2)OCCO3)n(O)c1=NCCCO | 2.05 µM (active) |
| CC(Oc1cccnc1[N+](=O)[O-])C(=O)Nc1cccc(Cl)c1 (stereo not given) | 3.65 µM (active) |

| Compound | Potency |
| --- | --- |
| Cc1cc(N2CCN(C)CC2)nc2ccc(NC(=S)N3CCN(c4ccc(F)cc4)CC3)cc12 | 1.3 µM (active) |
| O=C(COc1cccnc1[N+](=O)[O-])NCCc1ccc(Cl)cc1 | 3.65 µM (active) |
| CN(C(=O)c1cc([N+](=O)[O-])ccc1NCc1cccnc1)c1ccccc1 | inactive |
| CCC1CCCCN1C(=O)c1ccc([N+](=O)[O-])o1 (stereo not given) | 1.83 µM (active) |
| Cc1cccc(-c2nnc(SCc3cc(=O)[nH]c4ccccc34)n2C)c1 | inactive |
| CC(=O)c1c(C)n([O-])c2ccc(C)cc2[n+]1=O | 0.41 µM (active) |
| O=C(N/N=C/c1ccc([N+](=O)[O-])o1)c1cc(-c2ccc(-c3ccccc3)cc2)nc2ccccc12 | 1.03 µM (active) |
| Cc1[nH]c2ccccc2c1C(=O)C(C)OC(=O)c1ccc([N+](=O)[O-])o1 (stereo not given) | 1.83 µM (active) |
| O=C(c1ccco1)N1CCN(Cc2cc(=O)c(OCc3ccc([N+](=O)[O-])cc3)co2)CC1 | 0.183 µM (active) |
| O=C(Nc1cccc2ncccc12)c1ccc([N+](=O)[O-])o1 | 0.918 µM (active) |
| O=C(N/N=C/c1ccc([N+](=O)[O-])o1)c1cc2ccccc2o1 | 0.516 µM (active) |
| Cc1ccc(C2=NCCn3c2c2ccc(C(F)(F)F)cc2[n+]3[O-])cc1 | 0.13 µM (active) |
| Cc1cccc(NC(=O)CN2C(=O)S/C(=C\c3ccc(O)c([N+](=O)[O-])c3)C2=O)c1 | 1.3 µM (active) |
| Nc1ccc[n+](CC(=O)c2ccc(F)cc2)c1 | 2.31 µM (active) |
| Cc1ccc(-c2nc(-c3ccccc3)no2)c(Cl)c1 | 1.63 µM (active) |
| O=[n+]1c2c(n([O-])c3cc(Br)ccc31)CCC2 | 2.31 µM (active) |
| O=C(CSc1ccsc1[N+](=O)[O-])NCCc1ccccc1 | 0.818 µM (active) |
| Cc1cccnc1NC(=O)c1ccc([N+](=O)[O-])o1 | 0.918 µM (active) |
| CCOC(=O)Cc1csc(NC(=S)NC(=O)c2ccc(C)cc2)n1 | 7.29 µM (active) |
| O=[N+]([O-])c1cncc([N+](=O)[O-])c1Nc1cccc(O)c1 | 3.26 µM (active) |

| Compound | Potency |
| --- | --- |
| CCn1cc(C(=O)NCCC(C)C)c(=O)c2cc(F)c(N3CCN(C(=O)c4ccco4)CC3)cc21 | inactive |
| Nc1c(Cl)cc(C2=NCCn3c2c2ccc(C(F)(F)F)cc2[n+]3[O-])cc1Cl | 0.163 µM (active) |
| CC(C)(C)c1ccc2c(c1)OC(C(=O)N/N=C/c1ccc([N+](=O)[O-])o1)CO2 (stereo not given) | 0.818 µM (active) |
| COc1cc2c(cc1OC)CN(Cc1cc(=O)oc3c(C)c(C)ccc13)CC2 | inactive |
| O=c1cc(-c2ccccc2)[nH]c2cc(Cl)ccc12 | inactive |
| Cc1cnc([N+](=O)[O-])n1CCOC(=O)NC(=O)c1cccc(F)c1 | 0.65 µM (active) |
| CCNc1nc(NCC)nc(N/N=C/c2ccc([N+](=O)[O-])o2)n1 | 2.59 µM (active) |
| O=C(Nc1ccc(N2CCOCC2)cc1)c1ccc([N+](=O)[O-])o1 | 0.579 µM (active) |
| O=C(Nc1ccc(C(=O)O)cc1)/C(=C\C=C\c1ccccc1)NC(=O)c1ccccc1Cl | 6.5 µM (active) |
| O=[N+]([O-])c1ccc(COn2nnc3ccccc32)cc1 | 1.63 µM (active) |
| O=[N+]([O-])c1nn(-c2ccc3c(c2)OCCO3)n(O)c1=Nc1ccc(Cl)cc1 | 1.3 µM (active) |
| O=C(Nc1ccc2oc(-c3ccccc3F)nc2c1)c1ccc([N+](=O)[O-])o1 | 0.818 µM (active) |
| CCn1nc(-c2ccc(C)cc2)nc2c(=O)n(C)c(=O)nc1-2 | 0.206 µM (active) |
| O=C(c1ccc(CSc2nc3ccncc3[nH]2)cc1)N1CCCCCC1 | 1.16 µM (active) |
| COCc1ccc(C(=O)N2CCCC(C(=O)c3ccc(Cl)cc3C)C2)o1 (stereo not given) | inactive |
| CC1CCCCC1NC(=O)COc1cccnc1[N+](=O)[O-] (stereo not given) | 2.31 µM (active) |
| O=C(Nc1nnc(-c2ccco2)o1)c1ccc([N+](=O)[O-])s1 | 3.65 µM (active) |
| CC(=O)O[C@@H]1[C@@H](OC(C)=O)[C@H](n2ccc3cc([N+](=O)[O-])ccc32)OC[C@@H]1OC(C)=O | 0.259 µM (active) |
| O=C(NCc1ccco1)c1ccc([N+](=O)[O-])o1 | 1.83 µM (active) |
| CC1=NN(c2nc3ccccc3[nH]2)C(=O)/C1=C/N(C)C | 3.65 µM (active) |
